# ± gives the standard deviation.
# Experiments:
# [1] = system: MILI (PIWIL2) piRISC loaded with piRNA #1 (26 nt); experiment: pre-steady-state target cleavage rate (min^-1); guide: piRNA #1 5'p-UGAGGUAGUAGGUUGUAUAGUAUCCA; higher = faster piRNA-guided slicing of the target; settings: auxiliary factor: 500 nM mouse GTSF1;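 note: 1 nM active piRISC with 0.1 nM target library at 33 °C single turnover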
# Outline: (§1)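 The pre-steady-state cleavage rate was calculated from a burst-and-steady-state fit. Data came from Cleave-'n-Seq, in which […] transcribed, DNA-blocked target RNA library was mixed with 1 nM active affinity-purified piRISC carrying one synthetic guide, with or without 500 nM GTSF1 partner protein, in HEPES–potassium acetate buffer at 33 °C for 0–8 or 0–960 min. Uncleaved targets were sequenced and normalised to depth and to weakly complementary targets, three trials were pooled, and k3 was capped at 0.0001 min^-1.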
# [2] = system: EfPiwi piRISC loaded with piRNA #1 (26 nt); experiment: pre-steady-state target cleavage rate (min^-1); auxiliary factor: 500 nM Ephydatia muelleri Gtsf1; guide: piRNA #1 5'p-UGAGGUAGUAGGUUGUAUAGUAUCCA; MIWI and MILI are mouse PIWI proteins and EfPiwi is from a freshwater sponge; tags in brackets are library labels; higher = faster piRNA-guided slicing of the target
# Outline: as §1
Sequence,pre-steady-state target cleavage rate [1],pre-steady-state target cleavage rate [2]
GGAGACGAUUGAAUACAACCUACUACCUCA,0.00898 ± 0.0022,0.00528 ± 0.0043
GGAGACGAAACUAUACAACCUACUUCCUCA,0.0627 ± 0.022,0.00318 ± 0.0023
GGAGACCAUACUAUACAACCUACUACUUCA,0.189 ± 0.019,0.00607 ± 0.0024
GGAGAGGAUACUAUACAACCUACUACCUA,0.104 ± 0.013,0.217 ± 0.081
GGAGUGGAUACUAUAGCAACCUACUACCUCA,0.188 ± 0.009,0.0919 ± 0.034
GGAGACGAUACUAUACUACGUACUACCUCA,0.0345 ± 0.004,0.00413 ± 0.0027
GGAGACGAUACUAUACAACCUACUACCACA,0.185 ± 0.018,0.00487 ± 0.0013
GGAGACCAUAUCUAUACAACCUACUACCUCA,0.138 ± 0.015,0.124 ± 0.051
GGAGACCAUACUAUACAACCUACAACCUGA,0.0179 ± 0.0095,0.00439 ± 0.0042
GGAGACGAUACUAUACAUCCUAGUACCUCA,0.0834 ± 0.019,0.0031 ± 0.001
GGAGACCUAUCUAUACACCCUACUACCUCA,0.0257 ± 0.006,0.00728 ± 0.0037
GGAGACCUUACUAUACAAGCUACUAGCUCA,0.0972 ± 0.02,0.00451 ± 0.0043
GGAGACCUAUGAAGUACAACCUACUACCUCA,0.00594 ± 0.0028,0.00479 ± 0.0035
GGAGAGGAUACUAUACUACCUACUACCUGA,0.0973 ± 0.013,0.00353 ± 0.002
GGAGACCAAACUAUACAACCUACUACCACA,0.118 ± 0.028,0.00528 ± 0.0044
GGAGACCAUACUAUACAACCUAAUACCUCA,0.117 ± 0.018,0.00857 ± 0.0039
GGAGACGAUACUAUACAACGUUCUACCUCA,0.00469 ± 0.0024,0.00329 ± 0.0013
GGAGUGGAUACUAUACAACUUACUACCUCA,0.0246 ± 0.0024,0.01 ± 0.0049
GGAGAGGAUACUAUACAAGCUACUACCUCA,0.143 ± 0.014,0.00667 ± 0.003
GGAGAGGAUACUAUACAAGCUACAACCUCA,0.0872 ± 0.017,0.00258 ± 0.0015

# Source: the supplement of paper PMC10338343
